About 8,800 targets were measured; listed, in parts, are those with a hit and a random draw of the rest. About 0.5% of all pairs of compound and target were hits.
How the values were obtained:
Test in all cases: log2 fold change, soluble protein after heating vs DMSO (PISA); higher = thermal stabilisation; K562 lysate, 10 uM; active = over 0.2 and 3.5 SD of the protein, either way, in both replicates (recomputed)
erlotinib = compound: C#Cc1cccc(Nc2ncnc3cc(OCCOC)c(OCCOC)cc23)c1 [erlotinib]
Procedure, shortened: (§1)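 K562 pellets were dounce-homogenised in PBS pH 7.4 with 1 mM MgCl2, and the crude extract at 1 mg/mL protein was treated with 10 μM compound for 30 min. Aliquots were heated for 3 min across 48°C-58°C, pooled, and brought to 0.5% NP-40 at 4°C; soluble protein was the supernatant after 21,000xg for 90 min. Soluble protein was quantified by TMTpro 16plex LC-MS/MS with channel sums equalised, and reported as log2 fold change in thermal stability against DMSO controls, with values from duplicates.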

[1] = compound: C/C(=N\NC(=O)C1=CC(=CC=C1)S(=O)(=O)N2CCOCC2)/C3=C(C=CC(=C3)Cl)O
Procedure, shortened: as §1

[2] = compound: C1=CC(=CC=C1C2=NC3=C(N2)C=C(C=C3)C(=O)N)OC4=CC=C(C=C4)Cl
Procedure, shortened: as §1

[3] = compound: C1=CC2=C(C=CC(=C2)/C=C\3/C(=O)NC(=NCC4=CC=CS4)S3)N=C1
Procedure, shortened: as §1

[4] = compound: C1=CC2=NC=CN=C2C=C1/C=C/3\C(=O)NC(=O)S3
Procedure, shortened: as §1

[5] = compound: C1=CC=C(C=C1)C2=NC(=C(N2)C3=CC=NC=C3)C4=CC(=C(C=C4)Cl)O
Procedure, shortened: as §1

[6] = compound: C1=CC=C2C(=C1)C3=NNC4=CC=CC(=C43)C2=O
Procedure, shortened: as §1

[7] = compound: C1CCN(C1)C(=O)NC2=CC=CC(=C2)NC3=NC=C(C(=N3)NCCC4=CN=CN4)Br
Procedure, shortened: as §1

[8] = compound: C1CN(CCC1(CC2=CC=C(C=C2)Cl)N)C3=NC=NC4=C3C=CN4
Procedure, shortened: as §1

IRAK-1-4 Inhibitor I = compound: C1COCCN1CCN2C3=CC=CC=C3N=C2NC(=O)C4=CC(=CC=C4)[N+](=O)[O-] [IRAK-1-4 Inhibitor I]
Procedure, shortened: as §1

Sequence of UniProt Q12851 (Q12851 whole entry, looked up): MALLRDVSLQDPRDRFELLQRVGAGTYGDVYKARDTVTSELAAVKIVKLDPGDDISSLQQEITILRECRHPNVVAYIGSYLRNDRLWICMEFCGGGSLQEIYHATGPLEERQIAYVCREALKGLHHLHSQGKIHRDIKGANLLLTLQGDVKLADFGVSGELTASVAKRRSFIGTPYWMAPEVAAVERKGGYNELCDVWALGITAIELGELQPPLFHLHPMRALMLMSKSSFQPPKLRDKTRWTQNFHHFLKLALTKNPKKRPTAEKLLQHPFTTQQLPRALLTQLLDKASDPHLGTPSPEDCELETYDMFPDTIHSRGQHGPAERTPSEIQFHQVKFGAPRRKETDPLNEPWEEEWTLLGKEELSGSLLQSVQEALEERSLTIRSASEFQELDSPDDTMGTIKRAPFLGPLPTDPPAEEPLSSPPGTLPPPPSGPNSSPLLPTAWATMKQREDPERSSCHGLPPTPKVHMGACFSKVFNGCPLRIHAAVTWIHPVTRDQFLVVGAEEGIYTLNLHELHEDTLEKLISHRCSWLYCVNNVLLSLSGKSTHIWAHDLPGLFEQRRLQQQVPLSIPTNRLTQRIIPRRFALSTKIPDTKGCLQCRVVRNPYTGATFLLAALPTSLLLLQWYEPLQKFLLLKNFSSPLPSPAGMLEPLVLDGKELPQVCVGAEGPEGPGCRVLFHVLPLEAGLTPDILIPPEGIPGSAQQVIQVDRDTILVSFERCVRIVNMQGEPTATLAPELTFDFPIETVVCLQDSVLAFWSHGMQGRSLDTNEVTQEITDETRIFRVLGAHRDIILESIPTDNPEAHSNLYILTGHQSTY
Sequence of UniProt Q9HAP2 (Q9HAP2 whole entry, looked up): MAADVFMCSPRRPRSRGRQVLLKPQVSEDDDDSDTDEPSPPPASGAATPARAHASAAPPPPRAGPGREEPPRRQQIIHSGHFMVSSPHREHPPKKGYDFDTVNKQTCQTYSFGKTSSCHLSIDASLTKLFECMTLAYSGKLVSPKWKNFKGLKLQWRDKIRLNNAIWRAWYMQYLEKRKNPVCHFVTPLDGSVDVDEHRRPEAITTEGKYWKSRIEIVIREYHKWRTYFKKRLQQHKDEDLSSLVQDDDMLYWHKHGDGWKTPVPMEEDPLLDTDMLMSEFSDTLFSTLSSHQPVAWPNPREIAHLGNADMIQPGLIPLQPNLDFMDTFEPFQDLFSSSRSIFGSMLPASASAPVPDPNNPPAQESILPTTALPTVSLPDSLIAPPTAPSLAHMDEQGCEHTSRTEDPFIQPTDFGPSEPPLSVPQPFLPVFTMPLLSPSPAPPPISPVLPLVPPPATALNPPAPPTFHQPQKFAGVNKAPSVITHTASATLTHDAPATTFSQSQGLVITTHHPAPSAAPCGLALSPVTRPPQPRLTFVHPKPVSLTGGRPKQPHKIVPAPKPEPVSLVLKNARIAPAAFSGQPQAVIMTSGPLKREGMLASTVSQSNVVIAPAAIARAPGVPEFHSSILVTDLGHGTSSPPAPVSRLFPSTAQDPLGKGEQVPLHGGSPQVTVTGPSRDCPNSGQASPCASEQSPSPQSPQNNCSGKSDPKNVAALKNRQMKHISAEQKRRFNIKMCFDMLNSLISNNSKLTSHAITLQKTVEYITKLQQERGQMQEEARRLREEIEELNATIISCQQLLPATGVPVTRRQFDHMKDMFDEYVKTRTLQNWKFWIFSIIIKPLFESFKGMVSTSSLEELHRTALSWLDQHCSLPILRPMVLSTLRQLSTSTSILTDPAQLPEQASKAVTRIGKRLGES
Sequence of UniProt Q6ZRQ5 (Q6ZRQ5 whole entry, looked up): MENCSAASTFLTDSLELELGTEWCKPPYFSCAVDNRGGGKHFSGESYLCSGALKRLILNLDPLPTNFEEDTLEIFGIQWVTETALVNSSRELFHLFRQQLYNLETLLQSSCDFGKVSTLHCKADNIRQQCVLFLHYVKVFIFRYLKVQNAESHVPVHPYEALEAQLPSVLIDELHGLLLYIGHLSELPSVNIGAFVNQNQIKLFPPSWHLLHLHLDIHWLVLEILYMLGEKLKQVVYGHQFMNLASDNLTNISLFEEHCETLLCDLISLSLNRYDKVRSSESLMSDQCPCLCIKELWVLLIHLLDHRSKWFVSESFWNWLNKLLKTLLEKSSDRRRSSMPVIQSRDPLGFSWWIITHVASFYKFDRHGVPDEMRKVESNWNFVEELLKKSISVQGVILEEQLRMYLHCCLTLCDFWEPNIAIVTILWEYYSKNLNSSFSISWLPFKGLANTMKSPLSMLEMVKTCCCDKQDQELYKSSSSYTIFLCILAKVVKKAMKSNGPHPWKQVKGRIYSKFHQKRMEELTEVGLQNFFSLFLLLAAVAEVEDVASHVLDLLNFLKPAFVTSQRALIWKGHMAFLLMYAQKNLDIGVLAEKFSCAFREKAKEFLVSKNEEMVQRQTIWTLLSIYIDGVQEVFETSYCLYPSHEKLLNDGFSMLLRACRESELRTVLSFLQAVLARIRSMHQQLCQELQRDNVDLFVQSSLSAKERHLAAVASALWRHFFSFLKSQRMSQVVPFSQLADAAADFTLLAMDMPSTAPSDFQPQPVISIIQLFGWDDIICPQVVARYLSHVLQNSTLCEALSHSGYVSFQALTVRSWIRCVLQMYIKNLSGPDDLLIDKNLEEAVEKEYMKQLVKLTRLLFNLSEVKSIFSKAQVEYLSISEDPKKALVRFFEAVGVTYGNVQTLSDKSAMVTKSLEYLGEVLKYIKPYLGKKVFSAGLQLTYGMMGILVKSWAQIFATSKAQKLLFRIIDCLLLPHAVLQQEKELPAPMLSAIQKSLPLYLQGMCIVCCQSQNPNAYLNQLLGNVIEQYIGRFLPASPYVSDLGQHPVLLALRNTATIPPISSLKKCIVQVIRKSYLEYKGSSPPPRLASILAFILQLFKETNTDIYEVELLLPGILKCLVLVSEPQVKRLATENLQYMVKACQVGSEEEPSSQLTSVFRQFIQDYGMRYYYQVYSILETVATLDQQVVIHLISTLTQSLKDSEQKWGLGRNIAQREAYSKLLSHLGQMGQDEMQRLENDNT
Sequence of UniProt Q5SRI9 (Q5SRI9 whole entry, looked up): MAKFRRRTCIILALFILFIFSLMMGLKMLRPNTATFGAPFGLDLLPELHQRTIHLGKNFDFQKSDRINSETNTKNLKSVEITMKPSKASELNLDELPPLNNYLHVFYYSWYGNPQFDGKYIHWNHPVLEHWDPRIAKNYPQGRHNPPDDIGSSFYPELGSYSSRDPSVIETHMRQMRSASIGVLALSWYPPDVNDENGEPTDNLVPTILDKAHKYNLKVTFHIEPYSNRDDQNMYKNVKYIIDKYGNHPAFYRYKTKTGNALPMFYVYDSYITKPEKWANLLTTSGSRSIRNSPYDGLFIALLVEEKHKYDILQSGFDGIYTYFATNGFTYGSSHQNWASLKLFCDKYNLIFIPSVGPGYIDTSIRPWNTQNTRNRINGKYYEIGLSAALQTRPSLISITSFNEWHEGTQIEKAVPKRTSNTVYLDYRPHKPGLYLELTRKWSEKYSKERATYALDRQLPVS
Sequence of UniProt Q9H6V9 (Q9H6V9 whole entry, looked up): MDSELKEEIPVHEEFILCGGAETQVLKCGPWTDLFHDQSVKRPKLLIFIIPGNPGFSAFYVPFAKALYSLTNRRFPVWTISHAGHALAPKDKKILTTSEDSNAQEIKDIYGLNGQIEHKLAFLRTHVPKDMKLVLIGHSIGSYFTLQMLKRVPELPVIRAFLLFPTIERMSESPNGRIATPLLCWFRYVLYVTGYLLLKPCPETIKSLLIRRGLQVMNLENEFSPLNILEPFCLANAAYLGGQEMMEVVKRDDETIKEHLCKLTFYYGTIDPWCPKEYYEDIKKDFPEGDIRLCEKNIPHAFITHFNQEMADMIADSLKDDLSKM
Sequence of UniProt O60337 (O60337 whole entry, looked up): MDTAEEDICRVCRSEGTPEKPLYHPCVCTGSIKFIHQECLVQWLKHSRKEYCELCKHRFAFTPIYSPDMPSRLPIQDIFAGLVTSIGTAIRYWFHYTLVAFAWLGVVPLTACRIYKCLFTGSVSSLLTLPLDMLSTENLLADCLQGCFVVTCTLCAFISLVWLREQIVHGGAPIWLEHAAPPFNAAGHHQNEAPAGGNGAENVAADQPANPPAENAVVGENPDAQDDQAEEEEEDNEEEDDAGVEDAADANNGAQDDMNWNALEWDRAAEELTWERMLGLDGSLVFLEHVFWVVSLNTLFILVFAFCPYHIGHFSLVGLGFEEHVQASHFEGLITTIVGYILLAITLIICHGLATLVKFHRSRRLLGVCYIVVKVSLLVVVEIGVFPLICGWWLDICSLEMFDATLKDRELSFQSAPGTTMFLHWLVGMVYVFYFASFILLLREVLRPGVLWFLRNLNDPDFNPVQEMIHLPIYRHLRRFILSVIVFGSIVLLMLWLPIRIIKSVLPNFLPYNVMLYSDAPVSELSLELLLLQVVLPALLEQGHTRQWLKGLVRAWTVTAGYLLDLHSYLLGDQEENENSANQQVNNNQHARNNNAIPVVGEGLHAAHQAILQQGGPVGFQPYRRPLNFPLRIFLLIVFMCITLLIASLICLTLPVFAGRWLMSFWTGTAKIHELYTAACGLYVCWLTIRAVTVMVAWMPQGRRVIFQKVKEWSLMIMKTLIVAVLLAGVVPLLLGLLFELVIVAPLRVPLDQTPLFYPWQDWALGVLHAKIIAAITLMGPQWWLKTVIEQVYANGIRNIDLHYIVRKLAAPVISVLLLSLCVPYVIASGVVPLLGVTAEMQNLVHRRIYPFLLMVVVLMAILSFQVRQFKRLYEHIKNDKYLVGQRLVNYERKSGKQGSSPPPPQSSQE
Sequence of UniProt Q16539 (Q16539 whole entry, looked up): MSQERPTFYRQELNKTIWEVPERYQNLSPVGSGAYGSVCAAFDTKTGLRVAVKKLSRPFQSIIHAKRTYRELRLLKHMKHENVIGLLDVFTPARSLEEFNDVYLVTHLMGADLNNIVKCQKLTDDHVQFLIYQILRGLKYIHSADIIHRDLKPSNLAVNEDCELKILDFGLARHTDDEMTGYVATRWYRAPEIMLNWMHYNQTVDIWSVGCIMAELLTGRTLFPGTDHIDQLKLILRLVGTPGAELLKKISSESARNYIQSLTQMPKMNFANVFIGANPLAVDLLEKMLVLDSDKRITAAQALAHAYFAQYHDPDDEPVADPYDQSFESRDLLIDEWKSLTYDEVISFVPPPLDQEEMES

Row | Target | log2 fold change (erlotinib) | log2 fold change [1] | log2 fold change [2] | log2 fold change [3] | log2 fold change [4] | log2 fold change [5] | log2 fold change [6] | log2 fold change [7] | log2 fold change [8] | log2 fold change (IRAK-1-4 Inhibitor I)
1 | MINDY1 isoform 3 (UniProt Q8N5J2) | 0.052 (inactive) | -0.006 (inactive) | 0.048 (inactive) | -0.031 (inactive) | 0.245 (inactive) | 0.053 (inactive) | 0.056 (inactive) | -0.082 (inactive) | -0.066 (inactive) | -0.02 (inactive)
2 | KSR1 (UniProt Q8IVT5) | 0.011 (inactive) | -0.099 (inactive) | -0.038 (inactive) | 0.058 (inactive) | 0.022 (inactive) | 0.059 (inactive) | -0.078 (inactive) | 0.015 (inactive) | -0.037 (inactive) | -0.008 (inactive)
3 | KIF2C (UniProt Q99661) | 0.019 (inactive) | 0.033 (inactive) | -0.008 (inactive) | -0.01 (inactive) | -0.008 (inactive) | 0.002 (inactive) | -0.033 (inactive) | 0.015 (inactive) | -0.006 (inactive) | -0.019 (inactive)
4 | MAT2B (UniProt Q9NZL9) | -0.009 (inactive) | -0.004 (inactive) | -0.033 (inactive) | -0.014 (inactive) | -0.006 (inactive) | -0.01 (inactive) | 0.036 (inactive) | 0.015 (inactive) | -0.004 (inactive) | 0.017 (inactive)
5 | LIMK2 isoform 3 (UniProt P53671) | -0.013 (inactive) | -0.038 (inactive) | -0.048 (inactive) | 0.062 (inactive) | 0.053 (inactive) | 0.016 (inactive) | 0.003 (inactive) | -0.002 (inactive) | 0.001 (inactive) | -0.031 (inactive)
6 | MRPL12 (UniProt P52815) | 0.046 (inactive) | -0.02 (inactive) | -0.013 (inactive) | 0.041 (inactive) | -0.015 (inactive) | -0.015 (inactive) | 0.014 (inactive) | -0.007 (inactive) | 0.077 (inactive) | -0.029 (inactive)
7 | KRI1 (UniProt Q8N9T8) | -0.017 (inactive) | -0.038 (inactive) | -0.017 (inactive) | -0.1 (inactive) | -0.012 (inactive) | 0.02 (inactive) | -0.138 (inactive) | 0.033 (inactive) | -0.04 (inactive) | 0.047 (inactive)
8 | MACO1 (UniProt Q8N5G2) | -0.072 (inactive) | -0.009 (inactive) | -0.005 (inactive) | -0.161 (inactive) | 0.062 (inactive) | -0.022 (inactive) | -0.336 (active) | 0 (inactive) | 0.012 (inactive) | 0.022 (inactive)
9 | MMS22L (UniProt Q6ZRQ5) | 0.067 (inactive) | 0.032 (inactive) | 0 (inactive) | -0.093 (inactive) | 0.037 (inactive) |  | 0.064 (inactive) | 0.019 (inactive) | -0.021 (inactive) | 
10 | MLST8 (UniProt Q9BVC4) | 0.038 (inactive) | 0.008 (inactive) | -0.041 (inactive) | 0.015 (inactive) | 0.012 (inactive) | 0.015 (inactive) | 0.002 (inactive) | -0.091 (inactive) | 0.033 (inactive) | -0.001 (inactive)
11 | MICU2 (UniProt Q8IYU8) | 0.025 (inactive) | 0.04 (inactive) | -0.008 (inactive) | -0.024 (inactive) | -0.011 (inactive) | 0.061 (inactive) | -0.094 (inactive) | -0.037 (inactive) | 0.038 (inactive) | -0.044 (inactive)
12 | MLXIP (UniProt Q9HAP2) | 0.011 (inactive) | 0.003 (inactive) | 0.027 (inactive) | 0.01 (inactive) | -0.017 (inactive) | 0.04 (inactive) | -0.011 (inactive) | -0.025 (inactive) | -0.01 (inactive) | 0.003 (inactive)
13 | MAP2K4 isoform 2 (UniProt P45985) | 0.035 (inactive) | -0.069 (inactive) | -0.035 (inactive) | -0.003 (inactive) | -0.001 (inactive) | 0.06 (inactive) | 0.283 (inactive) | 0.039 (inactive) | -0.058 (inactive) | 0.048 (inactive)
14 | MINK1 (UniProt Q8N4C8) | 0.057 (inactive) | 0.058 (inactive) | -0.059 (inactive) | 0.135 (inactive) | 0.045 (inactive) | -0.141 (inactive) | 0 (inactive) | 0.016 (inactive) | -0.037 (inactive) | 0.061 (inactive)
15 | KRIT1 (UniProt O00522) | 0.071 (inactive) | 0.061 (inactive) | 0.043 (inactive) | -0.074 (inactive) | 0.177 (inactive) | 0.038 (inactive) | -0.034 (inactive) | -0.042 (inactive) | 0.043 (inactive) | -0.073 (inactive)
16 | LRPPRC (UniProt P42704) | 0.04 (inactive) | 0.028 (inactive) | -0.02 (inactive) | 0.048 (inactive) | 0.067 (inactive) | -0.004 (inactive) | -0.017 (inactive) | -0.012 (inactive) | 0.006 (inactive) | 0.006 (inactive)
17 | LAP3 (UniProt P28838) | -0.034 (inactive) | 0.08 (inactive) | 0.082 (inactive) | -0.022 (inactive) | 0.013 (inactive) | -0.026 (inactive) | -0.017 (inactive) | 0.027 (inactive) | 0.008 (inactive) | 0.061 (inactive)

Row | Target | log2 fold change (erlotinib) | log2 fold change [1] | log2 fold change [2] | log2 fold change [3] | log2 fold change [4] | log2 fold change [5] | log2 fold change [6] | log2 fold change [7] | log2 fold change [8] | log2 fold change (IRAK-1-4 Inhibitor I)
18 | LDAH isoform 2 (UniProt Q9H6V9) | -0.017 (inactive) | -0.015 (inactive) | -0.057 (inactive) | -0.023 (inactive) | 0.005 (inactive) | -0.01 (inactive) | -0.021 (inactive) | -0.032 (inactive) | 0 (inactive) | 0.029 (inactive)
19 | MCCC1 (UniProt Q96RQ3) | 0.037 (inactive) | -0.028 (inactive) | 0.048 (inactive) | -0.052 (inactive) | 0.025 (inactive) | -0.029 (inactive) | -0.085 (inactive) | -0.022 (inactive) | 0.077 (inactive) | -0.008 (inactive)
20 | MARF1 (UniProt Q9Y4F3) | 0.025 (inactive) | 0.231 (inactive) | 0.043 (inactive) | -0.157 (inactive) | 0.122 (inactive) | 0.019 (inactive) | 0.073 (inactive) | -0.111 (inactive) | -0.035 (inactive) | -0.003 (inactive)
21 | LIG3 (UniProt P49916) | -0.003 (inactive) | 0.027 (inactive) | -0.04 (inactive) | 0.009 (inactive) | -0.006 (inactive) | 0.011 (inactive) | -0.013 (inactive) | 0 (inactive) | -0.036 (inactive) | -0.035 (inactive)
22 | METTL2A (UniProt Q96IZ6) | 0.023 (inactive) | -0.009 (inactive) | -0.026 (inactive) | 0.037 (inactive) | 0 (inactive) | -0.018 (inactive) | -0.026 (inactive) | 0.002 (inactive) | 0.166 (inactive) | 0.042 (inactive)
23 | MGST1 (UniProt P10620) | -0.041 (inactive) | -0.068 (inactive) | 0.016 (inactive) | -0.051 (inactive) | 0.024 (inactive) | -0.031 (inactive) | -0.036 (inactive) | -0.07 (inactive) | 0.089 (inactive) | 0.067 (inactive)
24 | MAP4K5 (UniProt Q9Y4K4) | 0.032 (inactive) | -0.169 (inactive) | -0.025 (inactive) | -0.019 (inactive) | -0.002 (inactive) | 0.039 (inactive) |  | 0.089 (inactive) | -0.04 (inactive) | -0.001 (inactive)
25 | MDM2 isoform 11 (UniProt Q00987) | 0.108 (inactive) | -0.039 (inactive) | 0.037 (inactive) | -0.071 (inactive) | 0.021 (inactive) | 0.084 (inactive) | 0.04 (inactive) |  |  | 0.151 (inactive)
26 | MANEA (UniProt Q5SRI9) | -0.079 (inactive) | -0.119 (inactive) | 0.076 (inactive) | 0.089 (inactive) | 0.027 (inactive) | 0.118 (inactive) | -0.092 (inactive) | -0.014 (inactive) | 0.016 (inactive) | 0.041 (inactive)
27 | MAPK14 (UniProt Q16539) | 0.044 (inactive) | 0.038 (inactive) | -0.1 (inactive) | -0.05 (inactive) | -0.012 (inactive) | 0.82 (active) | 0.081 (inactive) | -0.076 (inactive) | 0.015 (inactive) | 0.013 (inactive)
28 | MAP4K2 (UniProt Q12851) | 0.001 (inactive) | -0.202 (inactive) | -0.082 (inactive) | -0.195 (inactive) | 0.05 (inactive) | -0.057 (inactive) | 0.355 (inactive) | 0.288 (inactive) | -0.205 (inactive) | -0.046 (inactive)
29 | MOCS3 (UniProt O95396) | 0.047 (inactive) | 0.01 (inactive) | -0.033 (inactive) | -0.135 (inactive) | -0.011 (inactive) | -0.003 (inactive) | -0.02 (inactive) | 0.143 (inactive) | -0.07 (inactive) | 0.049 (inactive)
30 | MIF (UniProt P14174) | 0.006 (inactive) | 0.003 (inactive) | -0.021 (inactive) | -0.045 (inactive) | -0.007 (inactive) | -0.009 (inactive) | 0.047 (inactive) | -0.023 (inactive) | 0.032 (inactive) | 0.058 (inactive)
31 | KLHL12 isoform 2 (UniProt Q53G59) | -0.051 (inactive) | 0.021 (inactive) | 0.004 (inactive) | 0.053 (inactive) | 0.165 (inactive) | -0.134 (inactive) | 0.04 (inactive) |  |  | 0.046 (inactive)
32 | MAP4K4 isoform 6 (UniProt O95819) | 0.006 (inactive) |  | 0.156 (inactive) |  | 0.094 (inactive) | -0.061 (inactive) |  | 0.003 (inactive) | -0.078 (inactive) | -0.049 (inactive)
33 | MARCHF6 (UniProt O60337) | 0.004 (inactive) | 0.008 (inactive) | 0.101 (inactive) | 0.042 (inactive) | -0.202 (inactive) |  | -0.133 (inactive) | 0.047 (inactive) | -0.023 (inactive) | 
34 | LGALS3BP (UniProt Q08380) | -0.154 (inactive) | 0.293 (inactive) | 0.064 (inactive) | 0.331 (inactive) |  |  | -0.203 (inactive) | 0.018 (inactive) | -0.171 (inactive) | 

Source: the supplement of paper PMC10849652
